Measured values published in PubChem BioAssay (NCATS).
Values joined by “and” are separate entries in the source; they are usually repeats but may differ in a detail not shown here. Equal values may be shown once. Inconclusive results are not listed. Some compounds were tested as several samples or in several runs, with calls that do not always agree. Active and inactive are the calls of the source. Unless noted, calls come from the whole dose curve; as a rule, active = well fitted curve in the direction sought with a large enough effect; inconclusive = small, poorly fitted or top-dose-only effect, or another doubt; inactive = no such curve, though single readings can be large; an effect the other way counts as inactive or inconclusive.

What was measured:
[1] = qHTS for Inhibitors of Cell Surface uPA Generation: Validation Assay (AID 493164); note: 0% is about no effect
Summary of the method: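 RAW 264.7 cells (4000/well) were plated overnight, then exposed for 18 h at 37 C, 5% CO2 to compounds in a 7-point 1:5 titration (2.45 nM–38.3 uM final). Intracellular ATP was read by ATP-Lite luminescence.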

[2] = biological target: Galactokinase (Homo sapiens) (UniProt P51570); experiment: qHTS Validation Assay for Inhibitors of Human Galactokinase (GALK) (AID 493189); note: 0% is about no effect
Summary of the method: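 5 nM GALK / 100 uM galactose / 35 uM ATP, 20 mM HEPES pH8.0, 5 mM MgCl2, 60 mM NaCl, 1 mM DTT, 0.01% BSA (final). RT 1 h; Kinase-Glo Plus luminescence.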

[3] = Validation screen for small molecules that induce DNA re-replication in SW480 colon adenocarcinoma cells (AID 504364); note: potency is the fitted concentration of half-maximal effect
Summary of the method: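 250 cells/well; compound pinned in; 48 hr, 37 C, 5% CO2; Hoechst added, 40 min; nuclear fluorescence imaged, 405 ex / 500-530 em; re-replication scored as increase in high-intensity nuclei.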

[4] = biological target: Peptidyl-prolyl cis-trans isomerase NIMA-interacting 1 (Homo sapiens) (UniProt Q13526); experiment: qHTS Validation Assay to Find Inhibitors of Pin1 (AID 504536; active = well fitted inhibition curve with a large enough effect in the polarisation, with a control signal flat, not every such curve was filed as active; the % refers to the polarisation;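 note: 0% = full Pin1 enzyme wells and -100% = no-enzyme wells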)
Summary of the method: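 Fluorescence polarization competition: compounds (titration) displace HiFluor-488-labeled Pin1-1b peptide from Pin1 (0.3 uM final) in pH 7.5 HEPES buffer with DTT, 10 min at room temperature; %Activity normalized to no-enzyme wells, curves fitted.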

[5] = biological target: Phosphoglycerate kinase, glycosomal (Trypanosoma brucei brucei) (UniProt P07378); experiment: qHTS Validation Assay to Find Inhibitors of Phosphoglycerate Kinase (AID 504547);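 note: control wells lack PGK and mark full inhibition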
Summary of the method: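 Substrate/PGK mix plus compound; reaction started with GAPDH (100nM final) to form 1,3-BPG; 60 min RT; Kinase-Glo Plus 10 min; luminescence. TEA 100mM pH 7.6, MgCl2 5mM, Tween-20 0.01%.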

[6] = biological target: phosphoglycerate mutase (Leishmania major) (UniProt Q4Q090); experiment: qHTS Validation Assay to Find Inhibitors of Phosphoglycerate Mutase (AID 504548);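 note: end-point luminescence from Kinase-GloPlus after the PGAM reaction; series mostly up to about 58 µM; % is set by controls: 0 for no effect and ±100 for the full control effect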
Summary of the method: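 Inhibition of L. major PGAM was assessed by Kinase-GloPlus luminescence following a 45-minute room-temperature reaction with enzyme at 1.25nM final.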

[7] = Inducers of the Endoplasmic Reticulum Stress Response (ERSR) in human glioma: Validation (AID 504836); note: 0% is about no effect
Summary of the method: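 Stably transfected U87-MG human glioma cells carrying a GRP78-based luminescent sensor were seeded at 1000 cells/well, pin-dosed with compounds and incubated 16 h. Luciferase reagent was then added, and end-point luminescence was read after 10 min at room temperature.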

[8] = qHTS for Inhibitors of ATXN expression: Validation of Cytotoxic Assay (AID 588349); note: potency is the fitted concentration of half-maximal effect
Summary of the method: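 Read-out: ATP-based luminescence (CellTiter Glo) reflecting viability of HEK293 cells after 72 hr incubation at 37 degrees C with a concentration series of each compound.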

[9] = qHTS for Inhibitors of ATXN expression: Validation (AID 588378); note: nearly all actives have a fitted effect of over 75% in size; note: potency is the fitted concentration of half-maximal effect
Summary of the method: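 Compounds were pinned onto attached HEK293 cells carrying an ATXN2-firefly luciferase construct and incubated 24 hrs at 37 degrees C. Each well then received a fluorescent viability reagent followed by luciferase substrate for end-point luminescence.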

[10] = biological target: DNA dC->dU-editing enzyme APOBEC-3G (Homo sapiens) (UniProt Q9HC16); experiment: qHTS for inhibitors of Vif-A3G interactions: Validation (AID 588379); note: 0% is about no effect
Summary of the method: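 HeLa cells stably expressing Vif and A3G-eYFP, 700 cells/well, incubated overnight at 37 deg C, then exposed to compound overnight at 37 deg C. Inhibition of Vif-mediated degradation read as increased yellow fluorescence (Ex 488/Em 500-530) by laser-scanning cytometry.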

[11] = biological target: Estrogen receptor (Homo sapiens) (UniProt P03372); experiment: qHTS assay for small molecule agonists of estrogen receptor alpha signaling (AID 588514; calls by dose curve;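 note: 0% = vehicle only and 100% = reference agonist; nearly all actives have a fitted effect of over 70% in size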)
Summary of the method: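 Cells were plated at 5000/well, incubated 4 hrs at 37 C, dosed with compound titration series, incubated 18 hrs at 37 C, loaded with CCF4 dye for 2 hrs at RT, then fluorescence was read.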

[12] = biological target: Bile acid receptor (Homo sapiens) (UniProt Q96RI1); experiment: qHTS assay for small molecule agonists of farnesoid X receptor signaling (AID 588527; calls by dose curve;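 note: series mostly up to about 77 µM; 0% = vehicle basal and 100% = reference agonist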); conditions: HEK293T FXR-UAS-bla, beta-lactamase ratio, 16 h; stronger effect = higher value
Summary of the method: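 Quantitative HTS used FXR-UAS-bla HEK293T cells with 16 h compound incubation at 37 C. EC50 values came from concentration-response curves normalized to chenodeoxycholic acid.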

[13] = biological target: Glucocorticoid receptor (Homo sapiens) (UniProt P04150); experiment: qHTS assay for small molecule agonists of glucocorticoid receptor signaling (AID 588532; active = well fitted curve in the direction sought with a large enough effect in the signal ratio, with a control signal flat; the % refers to the signal ratio;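 note: 100% = dexamethasone at 0.1 µM and 0% = DMSO only wells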); conditions: HeLa MMTV-bla, beta-lactamase ratio, agonist, 18 h; stronger effect = higher value; percent of dexamethasone control, DMSO zero
Summary of the method: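 Stimulation of a glucocorticoid response element-driven beta-lactamase gene was measured in HeLa cells. Responses were scaled between DMSO basal and 0.1 uM dexamethasone, then fitted for half-maximal stimulation.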

[14] = biological target: Glucocorticoid receptor (Homo sapiens) (UniProt P04150); experiment: qHTS assay for small molecule antagonists of glucocorticoid receptor signaling (AID 588533; active = well fitted inhibition curve with a large enough effect in the signal ratio, with a control signal flat, not every such curve was filed as active; the % refers to the signal ratio;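 note: cells stimulated with 2 nM dexamethasone as agonist; % is set by controls: 0 for no effect and ±100 for the full control effect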)
Summary of the method: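 Antagonist-mode qHTS: compound titrations added to GRE-bla HeLa cells, then dexamethasone 2 nM final; 18 h, 37 C. CCF4 FRET fluorescence normalized to dexamethasone and DMSO; IC50 from Hill fit.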

[15] = biological target: Ubiquitin carboxyl-terminal hydrolase 1 (Homo sapiens) (UniProt O94782); experiment: Inhibitors of USP1/UAF1: Pilot qHTS (AID 504865); note: nearly all actives have a fitted effect of over 35% in size; note: potency is the fitted concentration of half-maximal effect
Summary of the method: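 In 50mM HEPES pH 7.8 containing 0.5mM EDTA, 1mM TCEP, 0.1 mg/ml BSA and 0.01% Tween-20, 1nM USP1/UAF1 is exposed to compound for 15 min, then Ub-Rho (150nM final) is added and fluorescence is read over time.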

[16] = Nrf2 qHTS screen for inhibitors: Validation (AID 493153; active = well fitted inhibition curve with a large enough effect in the main read-out, with a control signal flat, not every such curve was filed as active; note: potency is the fitted concentration of half-maximal effect); conditions: Potency: luciferase luminescence; viability change: measured here: cytotoxicity max response
Summary of the method: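 Luminescence from an ARE-firefly luciferase reporter in A549 cells gives Nrf2 inhibition; an earlier CellTiter-Fluor fluorescent read flags cytotoxicity. Cells in 5% FBS OPTI-MEM received compound dilution series for 18-24 h at 37°C.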

[17] = biological target: Estrogen receptor (Homo sapiens) (UniProt P03372); experiment: qHTS assay for small molecule antagonists of estrogen receptor alpha signaling (AID 588513; active = well fitted curve in the direction sought with a large enough effect in the signal ratio, with a control signal flat, not every such curve was filed as active; the % refers to the signal ratio; note: % is set by controls: 0 for no effect and ±100 for the full control effect)
Summary of the method: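 Fluorescence from CCF4 substrate after 2 h at room temperature gave reporter activity; cells had been exposed to compound and 0.5nM 17-beta-estradiol for 18 h at 37 C. Hill-equation fitting yielded IC50 and maximal response.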

[18] = biological target: Androgen receptor (Homo sapiens) (UniProt P10275); experiment: qHTS assay for small molecule agonists of androgen receptor signaling (AID 588515; active = well fitted curve in the direction sought with a large enough effect in the signal ratio, with a control signal flat; the % refers to the signal ratio; note: % is set by controls: 0 for no effect and ±100 for the full control effect); conditions: AR-UAS-bla HEK293, beta-lactamase ratio, agonist 16 h; stronger effect = higher value
Summary of the method: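 EC50 and efficacy came from Hill fits of titrations (up to 92 uM) normalized to 30 nM R1881 as 100% and DMSO as 0%. Compound exposure was 16 h at 37 C on AR-UAS-bla HEK293 cells, with a 405/460/530 nm CCF4 fluorescence read.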

[19] = biological target: Androgen receptor (Homo sapiens) (UniProt P10275); experiment: qHTS assay for small molecule antagonists of androgen receptor signaling (AID 588516; active = well fitted curve in the direction sought with a large enough effect in the signal ratio, with a control signal flat, not every such curve was filed as active; the % refers to the signal ratio; note: % is set by controls: 0 for no effect and ±100 for the full control effect)
Summary of the method: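 Cells were plated and incubated 5 h, compounds added in titration, then R1881 (10 nM final) as agonist. After 16 h at 37 C, CCF4 substrate was loaded for 2 h at room temperature and fluorescence measured.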

Chain of Peptidyl-prolyl cis-trans isomerase NIMA-interacting 1 (Homo sapiens) (Q13526 whole entry, looked up): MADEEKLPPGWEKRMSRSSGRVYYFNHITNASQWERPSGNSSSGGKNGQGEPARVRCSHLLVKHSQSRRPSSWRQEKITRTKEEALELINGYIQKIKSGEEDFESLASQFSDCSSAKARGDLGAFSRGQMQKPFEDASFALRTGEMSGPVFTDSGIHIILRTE
Chain of Glucocorticoid receptor (Homo sapiens) (P04150 whole entry, looked up): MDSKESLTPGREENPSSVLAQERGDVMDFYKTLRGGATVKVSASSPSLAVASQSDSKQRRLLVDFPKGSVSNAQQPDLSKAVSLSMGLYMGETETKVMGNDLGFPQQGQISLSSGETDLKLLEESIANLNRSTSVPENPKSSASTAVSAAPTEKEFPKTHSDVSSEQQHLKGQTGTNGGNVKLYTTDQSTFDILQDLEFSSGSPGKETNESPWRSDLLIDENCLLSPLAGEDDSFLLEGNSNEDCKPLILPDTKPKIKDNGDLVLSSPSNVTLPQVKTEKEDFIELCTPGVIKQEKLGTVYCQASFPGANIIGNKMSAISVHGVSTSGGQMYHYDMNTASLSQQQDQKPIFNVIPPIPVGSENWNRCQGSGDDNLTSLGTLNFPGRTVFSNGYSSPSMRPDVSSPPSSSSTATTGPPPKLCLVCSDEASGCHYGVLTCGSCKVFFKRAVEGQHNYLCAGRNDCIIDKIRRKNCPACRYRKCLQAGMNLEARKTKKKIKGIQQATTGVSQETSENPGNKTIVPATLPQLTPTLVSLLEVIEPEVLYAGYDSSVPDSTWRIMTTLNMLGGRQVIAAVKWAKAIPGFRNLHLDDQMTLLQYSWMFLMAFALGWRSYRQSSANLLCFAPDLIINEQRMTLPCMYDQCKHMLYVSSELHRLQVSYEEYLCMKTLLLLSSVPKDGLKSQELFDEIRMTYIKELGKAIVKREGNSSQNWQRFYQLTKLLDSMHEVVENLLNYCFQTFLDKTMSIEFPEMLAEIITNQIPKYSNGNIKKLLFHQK
Chain of Phosphoglycerate kinase, glycosomal (Trypanosoma brucei brucei) (P07378 whole entry, looked up): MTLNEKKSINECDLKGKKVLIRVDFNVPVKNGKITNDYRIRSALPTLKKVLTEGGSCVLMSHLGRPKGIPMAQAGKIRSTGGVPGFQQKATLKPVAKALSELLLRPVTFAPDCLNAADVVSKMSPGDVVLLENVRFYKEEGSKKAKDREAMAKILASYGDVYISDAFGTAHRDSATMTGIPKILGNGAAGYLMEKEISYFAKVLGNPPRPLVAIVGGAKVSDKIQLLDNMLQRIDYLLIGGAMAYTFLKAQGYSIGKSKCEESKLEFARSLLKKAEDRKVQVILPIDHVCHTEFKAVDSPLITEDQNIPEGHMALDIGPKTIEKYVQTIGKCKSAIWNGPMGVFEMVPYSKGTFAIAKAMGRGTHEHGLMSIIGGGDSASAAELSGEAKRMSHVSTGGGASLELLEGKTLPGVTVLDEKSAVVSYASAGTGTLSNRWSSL
Chain of Galactokinase (Homo sapiens) (P51570 whole entry, looked up): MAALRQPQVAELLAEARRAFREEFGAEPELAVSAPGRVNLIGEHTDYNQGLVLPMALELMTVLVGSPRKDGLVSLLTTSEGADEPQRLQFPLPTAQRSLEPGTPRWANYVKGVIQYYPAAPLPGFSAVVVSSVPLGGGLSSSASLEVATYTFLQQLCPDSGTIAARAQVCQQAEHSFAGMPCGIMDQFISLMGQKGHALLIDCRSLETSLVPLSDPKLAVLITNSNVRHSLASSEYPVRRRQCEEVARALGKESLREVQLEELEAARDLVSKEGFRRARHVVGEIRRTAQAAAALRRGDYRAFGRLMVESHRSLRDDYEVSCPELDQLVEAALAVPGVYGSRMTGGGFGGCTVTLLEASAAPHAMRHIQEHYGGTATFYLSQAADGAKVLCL
Chain of Ubiquitin carboxyl-terminal hydrolase 1 (Homo sapiens) (O94782 whole entry, looked up): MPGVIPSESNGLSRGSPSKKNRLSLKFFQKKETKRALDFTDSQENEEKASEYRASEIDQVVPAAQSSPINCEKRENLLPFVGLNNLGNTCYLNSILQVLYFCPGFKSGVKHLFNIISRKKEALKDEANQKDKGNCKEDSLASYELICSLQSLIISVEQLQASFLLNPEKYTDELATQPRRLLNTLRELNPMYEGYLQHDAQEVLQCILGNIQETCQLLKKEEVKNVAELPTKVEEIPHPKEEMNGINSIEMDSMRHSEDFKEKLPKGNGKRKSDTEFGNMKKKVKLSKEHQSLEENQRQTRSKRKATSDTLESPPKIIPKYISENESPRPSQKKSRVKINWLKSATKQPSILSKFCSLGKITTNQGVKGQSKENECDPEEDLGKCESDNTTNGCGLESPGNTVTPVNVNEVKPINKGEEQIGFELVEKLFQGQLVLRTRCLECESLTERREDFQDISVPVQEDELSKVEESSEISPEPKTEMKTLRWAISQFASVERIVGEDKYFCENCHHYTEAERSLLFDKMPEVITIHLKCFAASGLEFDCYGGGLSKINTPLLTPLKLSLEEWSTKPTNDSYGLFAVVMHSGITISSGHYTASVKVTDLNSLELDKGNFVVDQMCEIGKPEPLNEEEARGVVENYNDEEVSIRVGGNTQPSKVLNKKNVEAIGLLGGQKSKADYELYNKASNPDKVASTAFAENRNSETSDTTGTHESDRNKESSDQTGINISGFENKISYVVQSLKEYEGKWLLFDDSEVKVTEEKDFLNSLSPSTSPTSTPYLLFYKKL
Chain of phosphoglycerate mutase (Leishmania major) (Q4Q090 1-553): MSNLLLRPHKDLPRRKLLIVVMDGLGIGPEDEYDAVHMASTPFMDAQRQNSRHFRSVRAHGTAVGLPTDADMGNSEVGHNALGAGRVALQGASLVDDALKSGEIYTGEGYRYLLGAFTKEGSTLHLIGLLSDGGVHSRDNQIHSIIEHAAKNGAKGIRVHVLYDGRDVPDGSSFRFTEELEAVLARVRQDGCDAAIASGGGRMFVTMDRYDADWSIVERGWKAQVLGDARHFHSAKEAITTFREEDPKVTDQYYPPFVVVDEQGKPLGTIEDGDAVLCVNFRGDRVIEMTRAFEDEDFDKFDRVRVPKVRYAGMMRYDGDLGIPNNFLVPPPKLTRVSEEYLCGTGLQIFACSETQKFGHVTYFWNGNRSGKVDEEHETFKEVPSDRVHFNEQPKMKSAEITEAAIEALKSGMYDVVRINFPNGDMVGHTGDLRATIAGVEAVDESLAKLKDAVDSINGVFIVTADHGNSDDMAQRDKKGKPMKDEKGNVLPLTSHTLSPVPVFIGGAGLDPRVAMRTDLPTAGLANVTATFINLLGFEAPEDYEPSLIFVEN
Chain of Estrogen receptor (Homo sapiens) (P03372 whole entry, looked up): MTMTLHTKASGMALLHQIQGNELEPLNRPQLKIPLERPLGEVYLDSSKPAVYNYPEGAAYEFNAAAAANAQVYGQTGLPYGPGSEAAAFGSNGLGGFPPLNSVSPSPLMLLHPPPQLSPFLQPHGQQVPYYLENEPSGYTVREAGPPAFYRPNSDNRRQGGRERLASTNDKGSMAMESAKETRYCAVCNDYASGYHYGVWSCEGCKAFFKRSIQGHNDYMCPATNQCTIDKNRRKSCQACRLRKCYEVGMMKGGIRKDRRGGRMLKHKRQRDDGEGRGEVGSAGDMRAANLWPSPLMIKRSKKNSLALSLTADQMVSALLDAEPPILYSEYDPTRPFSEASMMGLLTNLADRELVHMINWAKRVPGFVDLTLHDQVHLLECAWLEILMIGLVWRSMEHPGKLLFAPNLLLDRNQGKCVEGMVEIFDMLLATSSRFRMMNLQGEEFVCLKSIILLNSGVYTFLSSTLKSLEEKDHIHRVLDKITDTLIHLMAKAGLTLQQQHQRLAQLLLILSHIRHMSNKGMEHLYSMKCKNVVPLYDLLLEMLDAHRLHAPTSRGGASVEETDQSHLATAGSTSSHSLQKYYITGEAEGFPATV
Chain of DNA dC->dU-editing enzyme APOBEC-3G (Homo sapiens) (Q9HC16 whole entry, looked up): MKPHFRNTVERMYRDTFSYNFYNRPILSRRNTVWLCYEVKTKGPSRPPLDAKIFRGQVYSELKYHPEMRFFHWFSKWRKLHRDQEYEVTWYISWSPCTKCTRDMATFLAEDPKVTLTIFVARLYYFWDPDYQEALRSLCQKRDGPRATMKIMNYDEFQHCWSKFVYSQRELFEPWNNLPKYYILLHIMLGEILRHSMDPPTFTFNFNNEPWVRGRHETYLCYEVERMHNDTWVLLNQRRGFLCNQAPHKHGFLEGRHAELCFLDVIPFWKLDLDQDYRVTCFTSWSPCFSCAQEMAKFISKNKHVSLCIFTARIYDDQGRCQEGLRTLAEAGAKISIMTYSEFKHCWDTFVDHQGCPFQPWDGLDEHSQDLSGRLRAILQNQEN
Chain of Bile acid receptor (Homo sapiens) (Q96RI1 whole entry, looked up): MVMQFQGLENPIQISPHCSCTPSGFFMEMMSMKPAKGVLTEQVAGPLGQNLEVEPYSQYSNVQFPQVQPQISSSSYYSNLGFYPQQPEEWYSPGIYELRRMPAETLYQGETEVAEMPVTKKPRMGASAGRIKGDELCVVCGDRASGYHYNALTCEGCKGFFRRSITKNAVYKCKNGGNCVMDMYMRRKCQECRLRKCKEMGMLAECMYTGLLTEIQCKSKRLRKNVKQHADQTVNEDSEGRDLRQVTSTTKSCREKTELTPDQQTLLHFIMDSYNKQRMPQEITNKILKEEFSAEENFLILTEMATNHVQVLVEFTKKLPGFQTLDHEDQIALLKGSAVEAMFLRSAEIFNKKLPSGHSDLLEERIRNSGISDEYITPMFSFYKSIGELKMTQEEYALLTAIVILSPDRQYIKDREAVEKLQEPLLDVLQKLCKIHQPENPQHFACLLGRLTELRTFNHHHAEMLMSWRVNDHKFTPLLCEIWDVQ

O=c1[nH]c2ccccc2n1C1CCN(CCCC(c2ccc(F)cc2)c2ccc(F)cc2)CC1
inactive: outcome [1] | outcome [2] | Potency [3] | Potency [4] | Potency [5] | outcome [6] | outcome [7] | Potency [8] | Potency [9] | outcome [10] | Potency [11] | activation [12] -1.92% | activation [13] 4.7% | Potency [14]

Cc1ncc(CNC(=O)N(CCCl)N=O)c(N)n1
inactive: outcome [1] | outcome [2] | Potency [3] | Potency [4] | Potency [5] | outcome [6] | outcome [7] | Potency [15] | Potency [8] | Potency [9]

Fc1ccc(C(OCCN2CCN(CCCc3ccccc3)CC2)c2ccc(F)cc2)cc1
active: Potency [8] 35.5 µM | Potency [9] 20 µM
inactive: outcome [1] | outcome [2] | Potency [4] | Potency [5] | outcome [6] | outcome [7] | outcome [10]

COc1ccccc1N1CCNCC1
inactive: Potency [16] | outcome [1] | outcome [2] | Potency [3] | Potency [4] | Potency [5] | outcome [6] | outcome [7] | Potency [15] | Potency [8] | Potency [9]
10.4%: viability change [16]

CC[C@@H](CO)NC(=O)[C@@H]1C=C2c3cccc4c3c(cn4C)C[C@H]2N(C)C1
inactive: Potency [16] | outcome [1] | Potency [5] | outcome [6] | outcome [7] | Potency [15] | Potency [9]
-1.92%: viability change [16]

CC[N+](CC)(CC)CC
inactive: outcome [2] | Potency [3] | outcome [7] | Potency [15]

CN1C[C@H](CNC(=O)OCc2ccccc2)C[C@@H]2c3cccc4c3c(cn4C)C[C@H]21
inactive: outcome [1] | outcome [2] | Potency [5] | outcome [6] | outcome [7] | Potency [15] | outcome [10]

NCC(CC(=O)O)c1ccc(Cl)cc1 (stereo unspecified)
12.6%: viability change [16]
inactive: outcome [1] | outcome [2] | Potency [3] | Potency [4] | Potency [5] | outcome [6] | outcome [7] | Potency [15] | Potency [8] | Potency [9]
active: Potency [16] 9.2 µM

CC[C@@H](CO)NC(=O)[C@@H]1C=C2c3cccc4[nH]cc(c34)C[C@H]2N(C)C1
inactive: Potency [16] | outcome [1] | Potency [5] | outcome [6] | outcome [7] | Potency [15] | Potency [8] | Potency [9]
-12.7%: viability change [16]

CC(O)(CS(=O)(=O)c1ccc(F)cc1)C(=O)Nc1ccc(C#N)c(C(F)(F)F)c1 (stereo unspecified)
inactive: Potency [16] | outcome [1] | Potency [4] | Potency [5] | outcome [6] | outcome [7] | Potency [15] | Potency [8] | Potency [9]
-8.54%: viability change [16]

COc1ccc(Cc2nccc3cc(OC)c(OC)cc23)cc1OC
active: Potency [16] 7.31 µM
inactive and 50.1 µM (active): Potency [15]
-7.85%: viability change [16]
inactive: outcome [2] | Potency [3] | outcome [7]

CCCC(C)(COC(N)=O)COC(=O)NC(C)C (stereo unspecified)
inactive: Potency [16] | outcome [1] | outcome [2] | Potency [3] | Potency [4] | Potency [5] | outcome [6] | outcome [7] | Potency [15] | Potency [8] | Potency [9] | outcome [17] | Potency [11]
5.42%: viability change [16]

C[C@@H]1O[C@@H](O[C@H]2C[C@@H](O)[C@]3(CO)[C@H]4[C@H](O)C[C@]5(C)[C@@H](C6=CC(=O)OC6)CC[C@]5(O)[C@@H]4CC[C@]3(O)C2)[C@H](O)[C@H](O)[C@H]1O
inactive: outcome [1] | Potency [3] | Potency [4] | Potency [5] | outcome [6] | outcome [7] | Potency [15] | Potency [9]

CC(=O)[C@H]1CC[C@H]2[C@@H]3CC[C@H]4C[C@H](O)CC[C@]4(C)[C@H]3C(=O)C[C@]12C
inactive: outcome [1] | outcome [2] | Potency [3] | Potency [4] | Potency [5] | outcome [6] | outcome [7] | Potency [15] | Potency [8] | Potency [9]

O=c1[nH]c2ccccc2n1CCCN1CCC(n2c(=O)[nH]c3cc(Cl)ccc32)CC1
-5.95%: viability change [16]
inactive: Potency [16] | outcome [1] | outcome [2] | Potency [3] | Potency [4] | Potency [5] | outcome [6] | outcome [7] | Potency [15]

Nc1ccncc1
-2.07%: viability change [16]
inactive: Potency [16] | outcome [1] | outcome [2] | Potency [3] | Potency [4] | Potency [5] | outcome [6] | outcome [7] | Potency [15] | Potency [8] | Potency [9] | outcome [10] | outcome [17] | Potency [11] | activation [18] -4.84% | outcome [19]

CC(C)=CCOc1c2occc2cc2ccc(=O)oc12
inactive: Potency [16] | outcome [1] | Potency [4] | Potency [5] | outcome [6] | outcome [7] | Potency [15] | Potency [8] | Potency [9]
0.848%: viability change [16]

C=C(C)[C@H]1Cc2c(ccc3c2O[C@@H]2COc4cc(OC)c(OC)cc4[C@@H]2C3=O)O1
active: Potency [3] 0.92 µM
inactive: outcome [1] | outcome [2] | Potency [4] | Potency [5] | outcome [6] | outcome [7] | outcome [10] | activation [12] -1.33% | activation [13] -11.8%

c1ccc(C2CC2)c(OCC2=NCCN2)c1
5.58%: viability change [16]
inactive: Potency [16] | outcome [1] | outcome [2] | Potency [3] | Potency [4] | Potency [5] | outcome [6] | outcome [7] | Potency [15] | Potency [8] | Potency [9] | outcome [10]

CC(=O)[C@H]1CC[C@H]2[C@@H]3CC[C@H]4C[C@](C)(O)CC[C@]4(C)[C@H]3CC[C@]12C
inactive: outcome [1] | Potency [4] | Potency [5] | outcome [6] | outcome [7] | Potency [15] | Potency [8] | Potency [9]
